Laboratory results taken from PubChem BioAssay AID2284355 (EPA ToxCast).
Results filed as inconclusive are left out. Calls of active or inactive are those of the source. Rule for the calls: active = hit-call score of the fitted dose curve at least 0.9, where 1 is the maximum; inconclusive = response in the unintended direction; inactive = score below 0.9.

Tested on: rainbow trout Retinoid X Receptor beta (RXRb)
Test: ATG_rtRXRb_EcoTox2: Attagene TRANS-FACTORIAL EcoTox-2 HepG2 Assay for rainbow trout Retinoid X Receptor beta (RXRb)
Experimental: ATG_EcoTox2 is a cell-based, multiplexed assay created by modifying the existing Attagene TRANS-FACTORIAL system to include a panel of nuclear receptors from some or all the following species: human (Homo sapiens), african clawed frog (Xenopus laevis), rainbow trout (Oncorhynchus mykiss), japanese medaka (Oryzias latipes), and zebrafish (Danio rerio). The ECOTOX2-FACTORIAL format uses HepG2, a human liver cell line, with measurements taken at 24 hours after chemical dosing in a 24-well plate. ATG_rtRXRb_EcoTox2 is one of 29 assay components calculated in the ATG_EcoTox2 assay. It is designed to make measurements of mRNA induction, a form of inducible reporter, as detected with fluorescence intensity signals by Reverse transcription polymerase chain reaction (RT-PCR) and Capillary electrophoresis technology.The assay endpoint ATG_rtRXRb_EcoTox2 was analyzed in the positive analysis fitting direction relative to DMSO as the negative control and baseline of activity. Using a type of inducible reporter, measures of mRNA for gain-of-signal activity can be used to understand the reporter gene at the transcription factor-level as they relate to the gene RXRb. Furthermore, this assay endpoint can be referred to as a primary readout, because this assay has produced multiple assay endpoints where this one serves a reporter gene function. […]

SMILES | AC50
[Cl][Sn]([c]1ccccc1)([c]1ccccc1)[c]1ccccc1 | 0.119 µM (active)
